Data: the supplement of paper PMC13380429

Each compound was assayed on Vero E6 infected with SARS-CoV-2 (assay: SARS-CoV-2 infection rate relative to infected DMSO; higher = more infection, active = 60 or less). Conditions: 24 h.

| SMILES | SARS-CoV-2 infection rate |
| --- | --- |
| O=P(O)(O)C(O)(Cn1ccnc1)P(=O)(O)O [zoledronic-acid] (10 µM) | 116% (inactive) |
| CO[C@H]1/C=C/O[C@@]2(C)Oc3c(C)c(O)c4c(O)c(cc(O)c4c3C2=O)NC(=O)/C(C)=C\C=C\[C@H](C)[C@H](O)[C@@H](C)[C@@H](O)[C@@H](C)[C@H](OC(C)=O)[C@@H]1C [rifamycin-sv] (10 µM) | 94.2% (inactive) |
| O=C(O)c1ccccc1NCCc1ccccc1 [tromaril] (10 µM) | 105% (inactive) |
| O=C[C@H](F)[C@@H](O)[C@@H](O)[C@H](O)CO [2-fluoro-2-deoxy-D-galactose] (10 µM) | 116% (inactive) |
| Cc1cn(C[C@H](N)C(=O)O)c(=O)n(Cc2ccsc2C(=O)O)c1=O (10 µM) | 96.5% (inactive) |
| O=C(O)CCc1ccc(NCc2cccc(Oc3ccccc3)c2)cc1 (10 µM) | 116% (inactive) |
| C1N2CN3CN1CN(C2)C3 [methenamine] (10 µM) | 100% (inactive) |
| CC(C)(OCc1nn(Cc2ccccc2)c2ccccc12)C(=O)O [bindarit] (10 µM) | 112% (inactive) |
| OC[C@H]1O[C@@H](n2cnc3c(NC4CCCC4)ncnc32)[C@H](O)[C@@H]1O [N6-cyclopentyladenosine] (10 µM) | 109% (inactive) |
| O=C(NCCCCN1CCN(c2cccc(Cl)c2Cl)CC1)c1ccc2c(c1)Cc1ccccc1-2 (10 µM) | 105% (inactive) |
| CC(C)(C)NCC(O)c1cc(O)cc(O)c1 (stereo not given) (10 µM) | 113% (inactive) |
| CCOc1ccc(Nc2nc(-c3c(C)nc4ccccn34)cs2)cc1 (0.833333 µM) | 102% (inactive) |
| C[C@@H](c1nc(-c2ccc(C#N)cc2)cs1)[C@](O)(Cn1cncn1)c1cc(F)ccc1F [isavuconazole] (10 µM) | 113% (inactive) |
| NC(=O)[C@@H](CCC(F)(F)F)N(Cc1ccc(-c2ncon2)cc1F)S(=O)(=O)c1ccc(Cl)cc1 [avagacestat] (10 µM) | 108% (inactive) |
| OCc1cc(C(O)CNCCCCCCOCCCCc2ccccc2)ccc1O (stereo not given) [salmeterol] (10 µM) | 54.5% (active) |
| CNc1nc(-c2ccc3c(N)n[nH]c3c2)cc(N2C[C@@H](C(=O)NC3CCCCC3)CC[C@H]2C)n1 (0.833333 µM) | 106% (inactive) |
| CCOC(=O)[C@@H](N)Cc1ccc(-c2cc(O[C@H](c3ccc(Cl)cc3-n3ccc(C)n3)C(F)(F)F)nc(N)n2)cc1 [telotristat-ethyl] (10 µM) | 95.5% (inactive) |
| COc1ccc(-c2coc3cc(O)ccc3c2=O)cc1 [formononetin] (10 µM) | 106% (inactive) |
| COc1ccc(COc2cc3oc(=O)c4cc(C(C)O)ccc4c3cc2OC)cc1 (stereo not given) [palomid-529] (10 µM) | 113% (inactive) |
| C[C@@H]1CC[C@H]2C(C)(C)[C@H]3C[C@@]12CC[C@@]3(C)O [cedrol] (10 µM) | 95.5% (inactive) |

| SMILES | SARS-CoV-2 infection rate |
| --- | --- |
| CCOC(=O)[C@H](CCc1ccccc1)N[C@@H](C)C(=O)N1[C@H](C(=O)O)C[C@H]2CCCC[C@@H]21 [trandolapril] (10 µM) | 106% (inactive) |
| CN(C)C/C=C(/c1ccc(Br)cc1)c1cccnc1 [zimelidine] (10 µM) | 97% (inactive) |
| CC(C)[C@](O)(c1ccc2cc(OC(F)F)c(OC(F)F)cc2c1)c1c[nH]nn1 (10 µM) | 102% (inactive) |
| CN1CCc2c(c3ccccc3n2Cc2ccccc2)C1 [mebhydrolin] (10 µM) | 104% (inactive) |
| O=C(Nc1cc(Oc2cc(F)c(NC(=O)C3(C(=O)Nc4ccc(F)cc4)CC3)cc2F)ccn1)C1CC1 [altiratinib] (10 µM) | 88.5% (inactive) |
| O=C(Nc1cccnc1)N1CCC(Cc2cccc(Oc3ccc(C(F)(F)F)cn3)c2)CC1 (0.833333 µM) | 95.5% (inactive) |
| CC1(c2ccccc2)OC(C(=O)O)=CC1=O (stereo not given) [acifran] (10 µM) | 102% (inactive) |
| Cc1[nH]nc(C(F)(F)F)c1Cc1sc2c(c1C(=O)N1C[C@](C)(O)CO1)c(=O)n(C)c(=O)n2C(C)C (10 µM) | 101% (inactive) |
| COc1ccc(C(=O)N2CCCc3cc(C4=NNC(=O)SC4C)ccc32)cc1OC (stereo not given) (0.833333 µM) | 109% (inactive) |
| NS(=O)(=O)Nc1ncnc(OCCOc2ncc(Br)cn2)c1-c1ccc(Br)cc1 (10 µM) | 120% (inactive) |
| CC(C)N1CCN(c2ccc(OCC3COC(Cn4cncn4)(c4ccc(Cl)cc4Cl)O3)cc2)CC1 (stereo not given) [terconazole] (0.833333 µM) | 106% (inactive) |
| C[C@H]1C[C@@H]2[C@H]([C@@H](O)C[C@@]3(C)[C@H]2CC[C@]3(O)C(=O)COC(=O)CCC(=O)O)[C@@]2(C)C=CC(=O)C=C12 [methylprednisolone-sodium-succinate] (10 µM) | 102% (inactive) |
| O=[N+]([O-])c1ccccc1S(=O)(=O)NCC1CCC(CNC[C@H]2CCc3ccccc3C2)CC1 (stereo not given in full) (0.833333 µM) | 97.5% (inactive) |
| CCc1c(-c2ccccc2)c(-c2ccccc2)nn1-c1ccccc1-c1cccc(OCC(=O)O)c1 (10 µM) | 96.5% (inactive) |
| O=c1ncccn1[C@@H]1O[C@H](CO)[C@@H](O)[C@H]1O [zebularine] (10 µM) | 104% (inactive) |
| CC(C)C[C@@H](N)C1(c2ccc(Cl)cc2)CCC1 (10 µM) | 116% (inactive) |
| NC(=O)C[S+]([O-])C(c1ccccc1)c1ccccc1 (stereo not given) (10 µM) | 106% (inactive) |
| CC(=O)CC/C=C(\C)CC/C=C(\C)CC/C=C(\C)CCC=C(C)C [teprenone] (10 µM) | 101% (inactive) |
| O=c1[nH]cnc2nc[nH]c12 [hypoxanthine] (10 µM) | 108% (inactive) |
| OCC(O)CN1CCN(c2ccccc2)CC1 (stereo not given) [dropropizine] (10 µM) | 103% (inactive) |
